GLD-1 TGE inh: GLD-1-TGE RNA interaction inhibition (C. elegans) | Q17339 | purified GLD-1 + fluorescein TGE RNA, fluorescence polarization | inhibition, % at 5.96 µM | 0.44% of 320,000 active;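 active means percent inhibition above a per-plate cutoff, the plate mean of test compounds plus 3 SD, cut at about 30% in these data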;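 further: 0% = DMSO wells with GLD-1 and probe and 100% = wells lacking GLD-1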
Target sequence (Q17339 whole entry, looked up): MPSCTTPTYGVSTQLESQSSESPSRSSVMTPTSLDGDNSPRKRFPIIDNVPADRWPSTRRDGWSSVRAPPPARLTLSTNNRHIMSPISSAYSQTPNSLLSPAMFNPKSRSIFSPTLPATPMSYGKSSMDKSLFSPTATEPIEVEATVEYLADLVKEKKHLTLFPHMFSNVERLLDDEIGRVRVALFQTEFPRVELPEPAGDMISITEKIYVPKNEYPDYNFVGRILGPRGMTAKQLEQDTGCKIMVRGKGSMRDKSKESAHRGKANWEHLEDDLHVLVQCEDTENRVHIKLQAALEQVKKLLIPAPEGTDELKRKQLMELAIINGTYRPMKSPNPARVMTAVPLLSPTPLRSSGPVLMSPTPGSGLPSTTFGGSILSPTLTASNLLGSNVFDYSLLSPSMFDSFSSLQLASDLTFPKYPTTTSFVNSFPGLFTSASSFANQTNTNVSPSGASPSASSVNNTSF
BCLXL inh: Bcl-xL (human) inhibition; Q07817; GST-Bcl-xL / FITC-Bim BH3 peptide fluorescence polarization; inhibition, % at 10.9 µM; 0.7% of 320,000 active; AID 2129;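 active means inhibition above the mean of all tested compounds plus 3 SD, cutoff set per campaign, cut at about 30% in these data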;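 further: 0% = DMSO wells and 100% = unlabeled Bim-BH3 peptide competitor; inhibitors lower millipolarization by displacing the labeled peptide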
Mcl1 Noxa PPI: Mcl-1/Noxa interaction inhibition. AID 1022. Q07820. inhibition, % at 21.7 µM. 1.5% of 220,000 active. TR-FRET Mcl-1/Noxa peptide binding, 2 h;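 active means compounds that cut the protein-peptide binding signal by more than 50% relative to plate controls in a single-dose test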;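 further: His-tagged Mcl-1 with rhodamine Noxa BH3 peptide and terbium anti-His antibody; 0% = Mcl-1 plus Noxa peptide wells and 100% = peptide-only wells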
MCL1 BIM primary: inhibitors of human MCL1 binding to BIM-BH3 peptide | Q07820 | GST-MCL1 / FITC-Bim-BH3 fluorescence polarization | inhibition, % at 10.9 µM | 0.68% of 320,000 active;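 active means inhibition above the mean inhibition of all tested compounds plus 3 SD, set per campaign, cut at about 40% in these data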;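 further: 0% = DMSO wells and 100% = unlabeled Bim-BH3 peptide control; higher means more loss of mP so more displacement of Bim peptide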
Bim-Mcl-1: disrupts Bim peptide binding to human Mcl-1; Q07820; 0.1% of 190,000 active; Bead-based flow cytometry, Bim peptide-Mcl-1 binding; inhibition, % at 10 µM; in the data active means inhibition above about 40%;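 further: 0% = no compound tracer wells and 100% = peptide blocker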
Mcl1-Bid inh: disrupts binding of human Mcl-1 to Bid peptide | Q07820 | inhibition, % at 21.7 µM | TR-FRET Mcl-1/Bid-Dy647 peptide binding, 1536-well | 0.97% of 220,000 active;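 active means compounds that cut the binding signal by more than half at the single screening dose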;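 further: His-tagged Mcl-1 with europium anti-His antibody binding Bid BH3 peptide; 0% = Mcl-1 plus peptide wells and 100% = peptide-only wells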
* = called active by the depositor. Only some compounds are listed: those with a hit (about 2.3% of all), similar ones and a draw of the others.

`COC(=O)c1sccc1NC(=O)CC1C(=O)NCCN1C(=O)Nc1cc(Cl)ccc1OC` (stereo not drawn) gave GLD-1 TGE inh -6, BCLXL inh 4, Mcl1 Noxa PPI 1, MCL1 BIM primary 4 and Mcl1-Bid inh -5.
For NS(=O)(=O)c1ccc(-c2ccc(/C=C3\SC(=S)N(C4CCS(=O)(=O)C4)C3=O)o2)cc1 (stereo not drawn) the results were GLD-1 TGE inh -68, BCLXL inh -40, Mcl1 Noxa PPI 79*, MCL1 BIM primary -58 and Mcl1-Bid inh 51*.
Screening CC1=C(C#N)C(=O)NC(=O)/C1=C/c1ccc(-c2ccc(S(N)(=O)=O)cc2)o1 returned GLD-1 TGE inh 6, BCLXL inh 18, Mcl1 Noxa PPI 87*, MCL1 BIM primary 19, Bim-Mcl-1 2 and Mcl1-Bid inh -38.
`Cc1ccc(-c2nnc(SCC(=O)N/N=C/c3ccc(C)s3)n2-c2ccc(C)cc2)cc1` gave GLD-1 TGE inh 8, BCLXL inh 0, Mcl1 Noxa PPI 23, MCL1 BIM primary -6, Bim-Mcl-1 -5 and Mcl1-Bid inh 97*.
Cc1ccc(-n2c(=O)c3cc4c(=O)n(-c5ccc(C)c(C)c5)c(=O)c4c(C(=O)c4ccc(C(=O)O)cc4)c3c2=O)cc1C was read as GLD-1 TGE inh 1, BCLXL inh 12, Mcl1 Noxa PPI 95*, MCL1 BIM primary 5 and Mcl1-Bid inh 102*.
`Cc1ccc(CNc2nc3ccc(C)cc3n3cnnc23)cc1` gave GLD-1 TGE inh 2, BCLXL inh -2, Mcl1 Noxa PPI 20, MCL1 BIM primary -6, Bim-Mcl-1 -3 and Mcl1-Bid inh 10.
Screening CCC(CC)C(=O)Oc1c(Sc2ccccc2[N+](=O)[O-])c(C)nn1C(C)(C)C returned GLD-1 TGE inh 0, BCLXL inh 4, Mcl1 Noxa PPI -7, MCL1 BIM primary 7, Bim-Mcl-1 -3 and Mcl1-Bid inh 91*.
For N#Cc1cc(NC(=O)c2ccc(F)cc2)c(=O)n2c1[nH]c1ccccc12 the results were GLD-1 TGE inh -13, BCLXL inh -3, Mcl1 Noxa PPI 61*, MCL1 BIM primary -7, Bim-Mcl-1 2 and Mcl1-Bid inh -33.
`Cc1ccc(CNC(=O)c2c(-c3ccccc3Cl)noc2C)cc1` gave GLD-1 TGE inh -1, BCLXL inh -1 and MCL1 BIM primary -1.
Cc1cc(/C=N/NC(=O)c2cccs2)c(C)n1-c1ccccc1 was read as GLD-1 TGE inh 5, BCLXL inh -2, Mcl1 Noxa PPI 8, MCL1 BIM primary -2, Bim-Mcl-1 -136 and Mcl1-Bid inh 87*.
For CN1CCc2c(OCC(=O)N3N=C(c4cccs4)CC3c3ccc(F)cc3)cccc2C1=O (stereo not drawn) the results were GLD-1 TGE inh 3, BCLXL inh 2, Mcl1 Noxa PPI 10, MCL1 BIM primary 5, Bim-Mcl-1 -4 and Mcl1-Bid inh 54*.
Screening O=C(Cc1ccc(Br)cc1)Nc1ncc([N+](=O)[O-])s1 returned GLD-1 TGE inh -1, BCLXL inh 5, Mcl1 Noxa PPI 70*, MCL1 BIM primary 8 and Mcl1-Bid inh -20.
Cc1ccc(Nc2nnc(SC/C(O)=C(\C#N)c3nc4ccccc4[nH]3)s2)c(C)c1 was read as GLD-1 TGE inh 9, BCLXL inh 21, Mcl1 Noxa PPI 70*, MCL1 BIM primary 1, Bim-Mcl-1 -1 and Mcl1-Bid inh -15.
Cc1cccc2nc3ccccc3cc12 was read as GLD-1 TGE inh 5, BCLXL inh 12 and MCL1 BIM primary 5.
C/C=C/C1=CC(=O)C[C@H](c2ccc3c(c2)OCO3)C1 was read as GLD-1 TGE inh 5, BCLXL inh 4 and MCL1 BIM primary 1.
For CCOc1ccc2nc(C)cc(Nc3ccc(N4CCOCC4)cc3)c2c1 the results were GLD-1 TGE inh 6, BCLXL inh 3, Mcl1 Noxa PPI 62*, MCL1 BIM primary -4, Bim-Mcl-1 -2 and Mcl1-Bid inh -5.
Screening O=C(Nc1ccc([N+](=O)[O-])cc1)Nc1nc(-c2ccc(Cl)s2)cs1 returned GLD-1 TGE inh 0, BCLXL inh -1, Mcl1 Noxa PPI 82*, MCL1 BIM primary 0, Bim-Mcl-1 -4 and Mcl1-Bid inh 29.
Screening Cc1ccc(NC(=O)CN2C(=O)S/C(=C\c3ccc(-c4cccc(C(=O)O)c4C)o3)C2=O)cc1C returned Mcl1 Noxa PPI 79*, Bim-Mcl-1 4 and Mcl1-Bid inh -76.
Screening CCc1nc2n(n1)C(O)c1cc([N+](=O)[O-])ccc1S2 (stereo not drawn) returned GLD-1 TGE inh -1, BCLXL inh 2, Mcl1 Noxa PPI 23, MCL1 BIM primary 8 and Mcl1-Bid inh 30.
Screening CCOC(=O)C(C)Oc1cccc2c(=O)n(CC(=O)NCc3ccc(F)cc3)ccc12 (stereo not drawn) returned GLD-1 TGE inh -2, BCLXL inh -2, Mcl1 Noxa PPI -14, MCL1 BIM primary 7 and Mcl1-Bid inh -3.
`CCN(CC)c1ccc(/C=N/NC(=O)Cc2nnc(NC(=O)Nc3ccccc3)s2)cc1` gave GLD-1 TGE inh 6, BCLXL inh 2, Mcl1 Noxa PPI 73*, MCL1 BIM primary -7, Bim-Mcl-1 -12 and Mcl1-Bid inh -67.
Screening Cc1ccc(C2C(C(=O)c3ccco3)=C(O)C(=O)N2c2ncccn2)cc1 (stereo not drawn) returned GLD-1 TGE inh 2, BCLXL inh 7, Mcl1 Noxa PPI 15, MCL1 BIM primary 5 and Mcl1-Bid inh -12.
For O=C(Nc1cccc(-c2cn3cccnc3n2)c1)c1ccc2c(c1)OCO2 the results were GLD-1 TGE inh 3, BCLXL inh 4, Mcl1 Noxa PPI 57*, MCL1 BIM primary 1, Bim-Mcl-1 -1 and Mcl1-Bid inh 41.
Screening CC[C@H](C)[C@H](NS(=O)(=O)c1ccc(C)cc1)C(=O)N1CCC(C(=O)N[C@H](C(=O)O)C(C)C)CC1 returned GLD-1 TGE inh 6, BCLXL inh 41*, Mcl1 Noxa PPI 15, MCL1 BIM primary 22, Bim-Mcl-1 -1 and Mcl1-Bid inh 0.
Screening COc1ccccc1-c1coc2c(CN3CCCC(C)C3)c(O)ccc2c1=O (stereo not drawn) returned GLD-1 TGE inh 0, BCLXL inh 5 and MCL1 BIM primary 8.
`S=c1[nH]nc(-c2ccccc2)n1/N=C/c1ccc(-c2ccccc2Cl)o1` gave GLD-1 TGE inh 6, BCLXL inh -22, Mcl1 Noxa PPI 64*, MCL1 BIM primary -11, Bim-Mcl-1 -3 and Mcl1-Bid inh 34.
`CCCC(=O)N(c1ccc(OCC)cc1)S(=O)(=O)c1ccc2c3c(cccc13)C(=O)N2C` gave GLD-1 TGE inh -1, BCLXL inh 1 and MCL1 BIM primary 4.
`CC1CCC2C(=O)N(c3ccc(Cc4ccncc4)cc3)C(=O)C2C1` (stereo not drawn) gave GLD-1 TGE inh -1, BCLXL inh 6, Mcl1 Noxa PPI 6, MCL1 BIM primary 4, Bim-Mcl-1 0 and Mcl1-Bid inh 5.
COC(=O)/C=C/c1ccc2c(c1)OCO2 was read as GLD-1 TGE inh 2, BCLXL inh 3, Mcl1 Noxa PPI 2, MCL1 BIM primary -2, Bim-Mcl-1 1 and Mcl1-Bid inh -12.

Assay outcomes as filed in PubChem BioAssay.
